Compound activity deposited in PubChem BioAssay by National Center for Advancing Translational Sciences (NCATS).
IL1B secr inh = qHTS for Inhibitors of Inflammasome Signaling: IL-1-beta AlphaLISA Primary Screen; 360,000 compounds, 4.7% hits; activity change, % at 57.5 µM; THP-1 LPS/ATP IL-1B secretion, AlphaLISA, 16 h; active compounds read low; in the data active = activity change below about -50%; inconclusive = mostly about -30% to -49%; also: % is scaled to controls: 0 for no effect and ±100 for the full control effect
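THP-1 cells pretreated 1 hr with compounds (up to 57.5 uM final), then stimulated with LPS (250 ng/mL final) plus ATP (1.25 mM final); secreted IL-1B measured by AlphaLISA after 16 hr, decreased signal indicating inhibition.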
MCF10A rereplic = A quantitative high throughput screen for small molecules that induce DNA re-replication in MCF 10a normal breast cells. MCF 10A DNA re-replication, Hoechst nuclear intensity, 48 h. Potency, µM (series often up to 46.1 µM), for the others: at the highest dose activity, positive = re-replication, most hits filed as activators. 350,000 compounds, 2.9% hits. AID 624296, 2012; also: potency is read from the fitted curve at half-maximal effect; % of control where 0% means no effect; nearly all actives have a fitted effect of over 50% in size
RORgamma inh = qHTS for inhibitors of ROR gamma transcriptional activity; AID 2551, 2010; 310,000 compounds, 5.4% hits; Drosophila S2 Gal4-RORgamma UAS-luciferase reporter, 20 h; Potency, µM (series often up to 53.6 µM), for the others: top-dose activity change, negative = inhibition, actives largely listed as inhibitors; also: potency is read from the fitted curve at half-maximal effect; % is scaled to controls: 0 for no effect and ±100 for the full control effect; nearly all actives have a fitted effect of over 60% in size
Target sequence (P51450 whole entry, looked up, the tested form may be a part): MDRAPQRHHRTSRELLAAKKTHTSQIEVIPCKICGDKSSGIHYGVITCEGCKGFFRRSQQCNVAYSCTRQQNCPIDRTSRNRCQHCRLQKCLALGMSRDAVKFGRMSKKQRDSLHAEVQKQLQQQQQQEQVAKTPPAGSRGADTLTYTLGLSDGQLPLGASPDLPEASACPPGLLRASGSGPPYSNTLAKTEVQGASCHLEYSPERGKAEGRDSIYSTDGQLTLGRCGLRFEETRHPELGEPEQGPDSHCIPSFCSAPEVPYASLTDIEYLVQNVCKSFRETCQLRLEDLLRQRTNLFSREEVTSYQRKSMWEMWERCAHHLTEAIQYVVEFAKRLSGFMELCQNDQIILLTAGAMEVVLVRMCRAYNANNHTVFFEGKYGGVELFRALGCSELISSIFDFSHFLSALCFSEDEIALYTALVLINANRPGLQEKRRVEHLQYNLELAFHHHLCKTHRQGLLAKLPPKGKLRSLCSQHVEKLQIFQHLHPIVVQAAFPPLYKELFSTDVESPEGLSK
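Schneider cells (Drosophila), stable Gal4 DBD–ROR gamma + UAS-luc; 1 hr cmpd preincubation; Cu2+ induction 700 uM final; 20 hr ambient; luminescence.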
SW480 rereplic = A quantitative high throughput screen for small molecules that induce DNA re-replication in SW480 colon adenocarcinoma cells; Potency, µM (series often up to 46.1 µM), for inactives: at the highest dose re-replication activation, usual class: activators; SW480 DNA re-replication, Hoechst DNA content imaging, 48 h; 340,000 compounds, 1.8% hits; also: potency is read from the fitted curve at half-maximal effect; % of control where 0% means no effect; nearly all actives have a fitted effect of over 55% in size
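Quantitative HTS format with DMSO vehicle controls; 48 hr drug incubation at 37 C, then 40 min Hoechst staining and scanning imager measurement at 405 nm excitation.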
Gal4-VP16 FLuc = VP16 counterscreen qHTS for inhibitors of ROR gamma transcriptional activity | Drosophila S2 Gal4-VP16 UAS-luciferase, luminescence, 20 h | Potency, µM (titrated, usually from 53.6 µM), for the others: top-dose activity, negative = inhibition, most hits filed as inhibitors | 310,000 compounds, 3.5% hits | AID 2546, 2010;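 also: Gal4-VP16 expression switched on by copper sulfate through the metallothionein promoter; potency is read from the fitted curve at half-maximal effect; % is scaled to controls: 0 for no effect and ±100 for the full control effect; nearly all actives have a fitted effect of over 50% in size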
The depositor's hits bear a star; u = inconclusive; x = not tested or not shown; ! = not active in a repeat; [ ] = dose if it differs, or a comment. Compounds with a hit are over-represented: about 11% of the library has one in this group of screens. Unless noted, calls follow the shape of the dose curve; as a rule, active = well fitted curve in the direction sought with a large enough effect; inconclusive = small, poorly fitted or top-dose-only effect, or another doubt; inactive = no such curve, though single readings can be large; an effect the other way counts as inactive or inconclusive.

SMILES | IL1B secr inh | MCF10A rereplic | RORgamma inh | SW480 rereplic | Gal4-VP16 FLuc
CC1(C)Cc2c(C#N)c(NCCN3CCOCC3)nc(-c3ccco3)c2CO1 | -7 | 23µM* | 0% | 17% | -8%
CC(=O)Nc1ccc(SCC(=O)NNC(=O)CN(C)S(=O)(=O)c2ccc(C)cc2)cc1 | 5 | 0% | x | 5.2µM* | x
CSCC[C@H](NC(=O)Cc1c(C)c2cc3c4c(oc3cc2oc1=O)CCCC4)C(=O)O | -4 | -1% | 10% | -24% | -8%
CCN(CC)C(=O)[C@H]1CC(CC(=O)NCCC2=CCCCC2)C(=O)N2CCc3c([nH]c4ccccc34)[C@]12C (some centres not stated) | -16 | 3% | x | u | x
Cc1cccc(Cn2c(=O)n(CCCC(=O)NCc3ccco3)c(=O)c3ccccc32)c1 | u | u | 32% | 21µM* | -13%
Cc1ccc(S(=O)(=O)N2C[C@H]3N(C(=O)OC(C)C)N(C(=O)OC(C)C)C[C@H](OC(=O)NCC4CCCCC4)[C@@]3(O)C2)cc1 | -17 | x | x | x | x
CCCCNCC1C(Oc2ccc(Cl)cc2)C(=O)N1c1ccccc1C (configuration not stated) | -196* | u | -45% | u | -6%
c1ccc(-c2cc(-c3ccncc3)nc3ccc4ccccc4c23)cc1 | -25 | 15µM* | 8.9µM* | u | u
COc1cccc(C(=O)Nc2ccc(NC(=O)c3cc4ccccc4o3)c(OC)c2)c1 | 0 | 10µM* | -25% | u | -20%
CC1(C(=O)NS(=O)(=O)c2cccc(Cl)c2)CCN1C(=O)c1cccc2ccccc12 (configuration not stated) | 39 | x | x | x | x
C[C@H](CO)N1C[C@H](C)[C@@H](CN(C)Cc2ccc3c(c2)OCCN3C)OCc2cnnn2CCCC1=O | 15 | x | x | x | x
CC(C)OC(=O)/C=C1\C[C@@H](c2ccccc2C(F)(F)F)O[C@@H](c2ccccc2C(F)(F)F)O1 | 29 | x | x | x | x
O=C(CCCN1CCC(C(=O)c2ccc(F)cc2)CC1)c1ccc(F)cc1 | u | 21µM*! | -12% | -25% | -2%
CCN(CC)CCn1c2c(c(SCC(=O)Nc3cc(OC)cc(OC)c3)nc1=O)CCC2 | -17 | -1% | x | 0% | x
COc1ccc(-c2nc(CN3CCC(C(=O)N4CCOCC4)CC3)c(C)o2)cc1C | -8 | -1% | 19% | 10µM* | u
C/C(=N/NC(=O)c1ccncc1)c1ccc(NC(=O)c2ccc(Cl)cc2Cl)cc1 | 16 | -1% | -1% | -5% | -2%
O=C(CC1c2ccccc2C=C(c2ccsc2)N1c1ccc(-c2cccnc2)cc1)C1CC1 (configuration not stated) | -13 | x | x | x | x
CSc1ncnc2c1ncn2CCCNCCc1ccccn1 | -3 | x | x | x | x
COc1ccc(NC(=O)CN(C)C(=O)c2cn(-c3ccccc3)nc2-c2ccc(Cl)cc2)cc1 | -60* | 15% | x | 23µM* | x
CCOc1ccc(NC(=O)COc2ccc(C(=O)NC(C)c3ccc(S(N)(=O)=O)cc3)cc2OC)cc1 (configuration not stated) | -15 | 3% | x | -3% | x
COc1ccc(NC(=O)[C@H](C)NC(=O)C2CCN(S(=O)(=O)c3ccc(C)cc3)CC2)cc1OC | -12 | 3% | -9% | -2% | -2%
CNC(=S)NNc1nc(-c2ccccc2)c2cc(Cl)ccc2n1 | -27 | 6% | x | -2% | x
O=C(N/N=C/c1ccoc1)c1ccccc1O | 6 | 3% | 10µM* | u | 18µM*
O=C(Nc1cccnc1Oc1ccc(Cl)cc1)c1cccc2ccccc12 | -57* | 2% | 25% | 16% | -1%
Cc1ccc(SCc2c(-c3ccccc3)nn(C)c2Cl)cc1 | 7 | 8.2µM* | 13% | -1% | 3%
SMILES | IL1B secr inh | MCF10A rereplic | RORgamma inh | SW480 rereplic | Gal4-VP16 FLuc
CC(C)C(=O)NC(=S)NCC(=O)c1ccccc1 | -23 | u | 11µM* | -1%[9.22 µM] | u
O=C(/C=C/c1ccccc1)c1ccc2ccccc2c1 | u | u | x | 141% | x
Cc1cc(C)c(/C([O-])=C(/C(=S)Nc2ccc(SC(F)F)cc2)[n+]2ccccc2)cc1C | 5 | u | 11µM* | u | -11%
COC(=O)/C(=C1\OC(=O)C(c2ccccc2)C1=O)c1ccccc1 (configuration not stated) | x | x | u | x | 0%
CC1(C)OC(=O)C2=C(C[C@@H](CCc3ccccc3)O[C@H]2CCc2cccc(Cl)c2)O1 | 18 | x | x | x | x
O=CC(O)C(O)C(O)C(O)CO (configuration not stated) | x | x | 6% | x | 4%
COc1ccccc1-c1n[nH]c(=S)n1-c1ccccc1 | 42 | -3% | 11µM* | 3%[9.22 µM] | u
CC(C)(C)c1ccc(NC(=O)C2=CN3CCS(=O)(=O)N=C3C=C2)cc1 | -9 | 10% | x | u | x
CCOC(=O)c1c(NC(NC(C)=O)C(Cl)(Cl)Cl)sc2c1CCCC2 (configuration not stated) | 14 | 21µM* | u | 8% | -16%
CCC1=Nc2cc(C(=O)NCC3CCCO3)ccc2Sc2ccc(Br)cc21 (configuration not stated) | 101 | u | 11% | 10µM* | -5%
O=C(CCCN1C(=O)S/C(=C\C=C\c2ccccc2)C1=O)Nc1ccc(O)cc1 | -78* | 12µM* | 0.32µM* | u | u
Cc1cccc(NC(=O)CSc2ncnc3nc[nH]c23)c1C | 29 | 23µM* | 13% | u | -1%
CC(OC(=O)C1=COCCO1)C(=O)Nc1ccc(Cl)cn1 (configuration not stated) | 6 | 20% | x | 14% | x
COc1ccc2c(c1)c(CC(=O)Nc1ccc(C(C)=O)cc1)c(C)n2C(=O)c1ccc(Cl)cc1 | -5 | 3% | 81% | -18% | 0%
COC(=O)[C@@]1(Cc2ccc(F)cc2)[C@H]2c3cc(C(=O)N4CCCC4)n(CCN4CNCC4=O)c3C[C@H]2CN1C(=O)c1ccccc1 | x | x | 17% | x | -15%
C=CC[C@H](CC(=O)N(CCO)Cc1ccccc1)C(=O)N[C@H](COC(=O)[C@@H](CC=C)Cc1ccc(F)cc1)C(C)(C)C | -61* | u | x | 1% | x
COCCNC(=S)N/N=C(\C)c1ccc(-n2ccnc2)cc1 | 74 | 16% | 6.3µM* | 7.1µM* | 7.1µM*
Cc1ccc(S(=O)(=O)N2CCC(=O)N(C(COCc3cccc(C)c3)Cc3ccccc3)CC2)cc1 (configuration not stated) | 6 | 8.2µM* | 28% | u | -19%
COC(=O)c1ccc(C(NC(=O)OCc2ccccc2)/C(F)=C/[C@@H](C)C(=O)NCCO)cc1 (some centres not stated) | x | x | 7% | x | -6%
Cc1ccc(-c2csc3nnc(SCC(=O)N4CCN(Cc5ccccc5)CC4)n23)cc1 | -18 | 1% | -43% | 8% | -8%
CC1=NN(C(=O)CSCc2ccccc2)C(O)(c2ccc(Cl)cc2)C1 (configuration not stated) | -1 | u | 10µM* | -5% | u
CN(C(=O)c1cccc(NC(=O)C2CCN(C(=O)OC(C)(C)C)CC2)c1)C1CCCCC1 | 3 | 7% | x | 0% | x
